# PubChem BioAssay (NCATS)
# “And” between values parts separate entries of the source, which are not always exact repeats. Equal values may be shown once. Records with an inconclusive call do not appear. The source made the active and inactive calls. Unless noted, calls follow the shape of the dose curve; as a rule, active = well fitted curve in the direction sought with a large enough effect; inconclusive = small, poorly fitted or top-dose-only effect, or another doubt; inactive = no such curve, though single readings can be large; an effect the other way counts as inactive or inconclusive.
# Legend:
# [1] = qHTS profiling for inhibitors of Plasmodium falciparum (HB3) proliferation (AID 743324); details: Plasmodium falciparum HB3 blood-stage proliferation; at 28.7 µM (top of the series) unless noted;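 also: 100% = DMSO vehicle wells and 0% = artemisinin-treated control wells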
# Method in brief: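 P. falciparum HB3 grown in erythrocytes (0.3% parasitemia, 2.5% hematocrit final) with compound for 72 h at 37 C, 5% CO2. Parasite DNA detected by SYBR Green after saponin/triton lysis overnight; normalized to 0.29 uM artemisinin and DMSO.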
# [2] = Identifying Small Molecule Inhibitors of Pancreatic Cancer Stem Cells (Panc1, Spheroid) (AID 1259359);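 also: compound exposure lasted 48 h before reading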; also: potency is read from the fitted curve at half-maximal effect
# Method in brief: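 Adherent (2D) versus sphere (3D) formats; spheres generated 14 d in SCM beforehand. Compound transferred by pin tool after 4 h, 48 h incubation, CellTiter-Glo endpoint.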
# [3] = Identifying Small Molecule Inhibitors of Pancreatic Cancer Stem Cells (SN12C, Spheroid) (AID 1259360); details: Potency: SN12C spheroid viability; also: potency is read from the fitted curve at half-maximal effect
# Method in brief: (§1)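 Cytotoxicity read by CellTiter-Glo luminescence after 48 h compound exposure at 37C; percent activity scaled between DMSO-treated cells and cell-free wells. Spheroid formats used cells pre-formed 14 days in stem cell media on hydrogel.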
# [4] = Identifying Small Molecule Inhibitors of Pancreatic Cancer Stem Cells (Panc1, Adherent) (AID 1259362); details: Potency: viability;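 also: compound exposure lasted 48 h before the viability read; plate controls were DMSO-treated cells for no effect and cell-free media wells for full effect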
# Method in brief: (§2)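 After a 4 h attachment period, compounds were pinned into wells and cultures held 48 h under standard incubator conditions. Viability was then measured as CellTiter-Glo luminescence following 10 min at room temperature.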
# [5] = P-glycoprotein substrates identified in KB-3-1 adenocarcinoma cell line, qHTS therapeutic library screen (AID 1346986); also: nearly all actives have a fitted effect of over 60% in size
# Method in brief: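 Resistance attributable to P-gp was assessed by comparing AC50 in KB-8-5-11 with parental KB-3-1 and by tariquidar reversal. Cells were exposed 72 h and viability read by CellTiter-Glo.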
# [6] = qHTS Assay for Identifying Gametocytocidal Compounds (AID 743244);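 also: % is scaled to controls: 0 for no effect and ±100 for the full control effect; actives lower the fluorescent signal which means gametocytes are killed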; details: P. falciparum 3D7 stage III-V gametocytes, alamarBlue, 72 h; max response: stronger effect = lower value
# Method in brief: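 A resazurin-based viability read-out was applied to mature P. falciparum gametocytes: 72 h compound treatment, then 24 h dye incubation, with falling fluorescence signalling gametocytocidal effect.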
# [7] = Identifying Small Molecule Inhibitors of Pancreatic Cancer Stem Cells (A278, Adherent) (AID 1259361); also: nearly all actives have a fitted effect of over 35% in size
# Method in brief: as §2
# [8] = Identifying Small Molecule Inhibitors of Pancreatic Cancer Stem Cells (A2780, Spheroid) (AID 1259357); details: Potency: A2780 spheroid viability;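 also: compound exposure lasted 48 h before the ATP luminescence read; 100% = DMSO treated cells and 0% = wells without cells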
# Method in brief: as §1
# [9] = qHTS profiling of the MIPE4 collection as inhibitors of Plasmodium falciparum (3D7) proliferation (AID 743344; call rule not given here;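 also: scaled between DMSO vehicle wells and 0.29 µM artemisinin as full inhibition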); details: P. falciparum 3D7 in erythrocytes, SYBR Green DNA fluorescence, 72 h; at 28.5 µM (top of the series) unless noted
# Method in brief: (§3)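 Erythrocytes infected with P. falciparum (0.3% parasitemia, 2.5% hematocrit) incubated with compounds 72 h at 37 C, 5% CO2. Lysis with saponin/Triton buffer containing SYBR Green I, overnight at room temperature in the dark; DNA fluorescence (485/535 nm) normalised to 0.29 uM artemisinin and DMSO.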
# [10] = qHTS profiling of the MIPE4 collection as inhibitors of Plasmodium falciparum (DD2) proliferation (AID 743345; call rule not given here); details: P. falciparum Dd2 in erythrocytes, SYBR Green DNA, 72 h; at 28.5 µM (top of the series) unless noted
# Method in brief: as §3
# [11] = qHTS profiling of the MIPE4 collection as inhibitors of Plasmodium falciparum (DD2) proliferation (Rep 2) (AID 743346; call rule not given here); details: P. falciparum Dd2 in erythrocytes, SYBR Green DNA, 72 h; at 28.5 µM (top of the series) unless noted
# Method in brief: as §3
# [12] = qHTS profiling of the MIPE4 collection as inhibitors of Plasmodium falciparum (HB3) proliferation (AID 743347; call rule not given here;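 also: plate controls were DMSO vehicle wells for no effect and artemisinin wells for full effect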); details: P. falciparum HB3 in erythrocytes, SYBR Green DNA, 72 h; at 28.5 µM (top of the series) unless noted
# Method in brief: as §3
# [13] = qHTS assay to identify small molecule inhibitors of chordoma cells - UCH-2 (AID 1259356); also: % is scaled to controls: 0 for no effect and ±100 for the full control effect
structure (smiles),measurement,setting,value
CN(NC(=O)CC(=O)NN(C)C(=S)c1ccccc1)C(=S)c1ccccc1,"remaining proliferation (% of control), lower = more inhibition",[1],5.46%
same,Potency,[2],3.3 nM (active)
same,Potency,[3],743 nM (active)
same,Potency,[4],inactive
CC1CCC2(O1)C(C)(C)CC(O[C@@H]1O[C@H](CO[C@@H]3OC[C@](O)(CO)[C@H]3O)[C@@H](O)[C@H](O)[C@H]1O)CC2(C)O (some centres not stated),Potency,[5],inactive
O=C(O)CC/C=C\CC[C@H]1[C@@H](N2CCCCC2)[C@@H](O)C[C@@H]1OCc1ccc(-c2ccccc2)cc1,max response,[6],3.93% (inactive)
same,"remaining proliferation (% of control), lower = more inhibition",[1],76.1%
same,Potency,[2],inactive
same,Potency,[3],inactive
same,IC50 (viability decrease),[7],inactive
CCC1(Cc2ccc(N)cc2)CCC(=O)NC1=O (configuration not stated),max response,[6],9.55% (inactive)
same,"remaining proliferation (% of control), lower = more inhibition",[1],89.8% [at 57.5 µM]
same,Potency,[8],inactive
same,Potency,[3],inactive
same,IC50 (viability decrease),[7],inactive
CCCC(=O)O[C@]1(C(=O)CCl)[C@H](C)C[C@@H]2[C@H]3CCC4=CC(=O)C=C[C@]4(C)[C@@]3(F)C(=O)C[C@@]21C,"remaining proliferation (% of control), lower = more inhibition",[1],1.97%
same,"parasite growth, % of DMSO control",[9],7.36%
same,"parasite growth remaining, % of DMSO control (lower = more inhibition)",[10],7.93%
same,"parasite growth, % of control (lower = inhibition)",[11],32.4%
same,"growth, % of control",[12],7.79%
same,Potency,[13],inactive
C[C@@H]1O[C@@H](O[C@H]2[C@H](O[C@H]3[C@H](O[C@H]4CC[C@@]5(C)C(CC[C@]6(C)C5CC=C5[C@@H]7CC(C)(C(=O)O)C[C@@H](O)[C@]7(C)CC[C@]56C)[C@@]4(C)CO)O[C@H](C(=O)O)[C@@H](O)[C@@H]3O)O[C@H](CO)[C@H](O)[C@@H]2O)[C@H](O)[C@H](O)[C@H]1O (some centres not stated),outcome,[5],inactive [at 9.29 µM]
C[C@@H]1O[C@@H](O[C@H]2[C@H](OC(=O)[C@]34CCC(C)(C)C[C@H]3C3=CCC5[C@@]6(C)CC[C@H](O[C@@H]7O[C@H](CO[C@@H]8OC[C@H](O)[C@H](O)[C@H]8O)[C@@H](O)[C@H](O)[C@H]7O)C(C)(C)C6CC[C@@]5(C)[C@]3(C)C[C@H]4O)OC[C@@H](O)[C@@H]2O)[C@H](O)[C@H](O)[C@H]1O[C@@H]1OC[C@H](O)[C@H](O[C@@H]2OC[C@@H](O)[C@H](O)[C@H]2O)[C@H]1O (some centres not stated),outcome,[5],inactive [at 9.29 µM]
CCCCCCCCCCCCCCCCCCOP(=O)([O-])OC1CC[N+](C)(C)CC1,max response,[6],13.1% (inactive)
same,"remaining proliferation (% of control), lower = more inhibition",[1],112% [at 18.4 µM]
same,Potency,[8],inactive
same,Potency,[3],inactive
same,IC50 (viability decrease),[7],8120 nM (active)
CC(NC(=O)Cc1cc(F)cc(F)c1)C(=O)NC(C(=O)OC(C)(C)C)c1ccccc1 (configuration not stated),max response,[6],8.47% (inactive)
same,"remaining proliferation (% of control), lower = more inhibition",[1],104%
same,IC50 (viability decrease),[7],inactive
same,Potency,[4],inactive
CC(C)N=c1cc2n(-c3ccc(Cl)cc3)c3ccccc3nc-2cc1Nc1ccc(Cl)cc1,"parasite growth, % of DMSO control",[9],10.9%
same,"parasite growth remaining, % of DMSO control (lower = more inhibition)",[10],7.22%
same,"parasite growth, % of control (lower = inhibition)",[11],166%
same,"growth, % of control",[12],47.5%
same,Potency,[13],inactive
CC1CC(O)CC(C)(C)C1(O)CCO (configuration not stated),Potency,[5],inactive
Cc1ccc(Sc2cncc3sc(C(N)=O)cc23)cc1,Potency,[5],inactive
C=CC1(C)C=C2C(=O)CC3C(C)(C)CCCC3(C(=O)O)C2(O)CC1 (configuration not stated),Potency,[5],inactive
C=C(C(=O)OC)C1CCC2(C)C(O[C@@H]3O[C@H](CO)[C@@H](O)[C@H](O)[C@H]3O)CC(=O)C(C)C2C1O (some centres not stated),Potency,[5],inactive
CC1(C)CCC2(C(=O)OC3OC(COC4OC(CO)C(O)C(O)C4O)C(O)C(O)C3O)CCC3(C)C(=CCC4C5(C)CCC(O)C(C)(C(=O)O)C5CCC43C)C2C1O (configuration not stated),outcome,[5],inactive [at 9.29 µM]
OC[C@H]1O[C@@H](OCCc2ccc(O)cc2)[C@H](O)[C@@H](O)[C@@H]1O,max response,[6],2.01% (inactive)
Cc1onc(-c2ccccc2)c1C(=O)N[C@@H]1C(=O)N2[C@@H]1SC(C)(C)[C@@H]2C(=O)O,max response,[6],-0.392% (inactive)
same,Potency,[5],inactive
O=C1N(CC2CCCCN2)CCN1c1ccccc1 (configuration not stated),Potency,[5],inactive
C[C@]12C=CC(=O)C=C1CC[C@@H]1[C@@H]2[C@@H](O)C[C@@]2(C)[C@H]1CC[C@]2(O)C(=O)COC(=O)CCC(=O)O,max response,[6],-8.44% (inactive)
same,Potency,[5],inactive
COC1CC(OC2CCC3(C)C(=CCC4C3CCC3(C)C(C(C)O)CCC43O)C2)OC(C)C1OC1OC(C)C(OC2OC(COC3OC(COC4OC(CO)C(O)C(O)C4O)C(O)C(O)C3O)C(O)C(O)C2O)C(OC)C1O (configuration not stated),outcome,[5],inactive [at 9.29 µM]
CCC(C)/C=C(C)/C=C/C1=CC2=C(Cl)C(=O)C(C)(OC(C)=O)C(=O)C2=CN1CCCC(=O)O (configuration not stated),Potency,[5],inactive
CCC[C@@H]1C[C@@H](C(=O)N[C@@H]([C@H]2O[C@H](SC)[C@H](OP(=O)(O)O)[C@@H](O)[C@H]2O)[C@H](C)Cl)N(C)C1,max response,[6],4.72% (inactive) and 1.78% (inactive)
C[C@@H]1O[C@@H](O[C@H]2[C@H](O[C@H]3CC[C@@]4(C)C(CC[C@]5(C)C4CC=C4[C@@H]6CC(C)(C)CC[C@]6(C(=O)O)CC[C@]45C)[C@]3(C)CO)OC[C@H](O)[C@@H]2O)[C@H](O)[C@H](O[C@@H]2OC[C@@H](O)[C@H](O)[C@H]2O)[C@H]1O (some centres not stated),outcome,[5],inactive [at 9.29 µM]
